In PubChem BioAssay AID1671463 (Sanford-Burnham Center for Chemical Genomics, 2021) one finds activation data, which are given here for ten molecules.

Structures are written as SMILES. The campaign covered roughly 370,000 compounds. About 520 (0.14%) were called active. This is one part of a sample in which actives are shown more often than they occur. A number with no mark means an inactive call. No stated cut-off is given here; in the data, active means activation above about 40%; inactive means the rest.

This assay deals with Atrial natriuretic peptide receptor 1 (Homo sapiens) (UniProt P16066). As to the kind of experiment: GC-A stimulated cGMP production enhancers – HEK293 GC-A cells, cGMP TR-FRET, EC30 ANP, primary screen (AID 1671463). To be noted: at 10 µM, hits give high values; 0% at EC30 ANP, 100% saturating ANP unless noted.
Sequence of Atrial natriuretic peptide receptor 1 (Homo sapiens) (P16066 whole entry, looked up): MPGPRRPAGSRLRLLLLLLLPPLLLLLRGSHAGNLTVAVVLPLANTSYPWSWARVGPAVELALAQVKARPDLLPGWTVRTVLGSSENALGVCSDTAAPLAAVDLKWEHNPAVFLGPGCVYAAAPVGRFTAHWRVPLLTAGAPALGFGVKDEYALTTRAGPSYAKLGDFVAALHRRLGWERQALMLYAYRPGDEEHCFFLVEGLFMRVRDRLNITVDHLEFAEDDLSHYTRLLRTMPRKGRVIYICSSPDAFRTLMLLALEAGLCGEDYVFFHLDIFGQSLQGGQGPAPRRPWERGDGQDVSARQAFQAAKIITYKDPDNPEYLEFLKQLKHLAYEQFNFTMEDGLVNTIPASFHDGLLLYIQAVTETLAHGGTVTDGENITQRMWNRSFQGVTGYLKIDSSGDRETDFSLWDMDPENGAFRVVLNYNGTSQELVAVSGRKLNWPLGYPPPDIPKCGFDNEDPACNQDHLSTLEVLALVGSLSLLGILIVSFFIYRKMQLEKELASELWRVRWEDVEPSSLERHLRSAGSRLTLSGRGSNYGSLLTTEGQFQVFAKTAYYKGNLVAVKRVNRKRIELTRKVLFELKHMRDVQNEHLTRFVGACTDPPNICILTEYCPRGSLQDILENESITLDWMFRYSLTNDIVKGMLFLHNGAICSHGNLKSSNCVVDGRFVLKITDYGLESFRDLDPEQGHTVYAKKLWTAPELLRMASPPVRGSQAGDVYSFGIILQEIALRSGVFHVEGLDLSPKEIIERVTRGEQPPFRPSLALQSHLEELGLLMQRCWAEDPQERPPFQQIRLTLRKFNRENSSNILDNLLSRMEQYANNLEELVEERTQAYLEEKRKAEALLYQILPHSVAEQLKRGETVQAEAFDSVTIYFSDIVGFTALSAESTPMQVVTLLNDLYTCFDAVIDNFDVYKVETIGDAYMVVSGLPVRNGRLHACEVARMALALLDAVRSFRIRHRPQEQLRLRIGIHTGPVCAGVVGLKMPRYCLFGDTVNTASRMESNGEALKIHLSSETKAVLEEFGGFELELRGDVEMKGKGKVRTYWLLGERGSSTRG
`O=C1NC(=O)N(Cc2ccco2)C(=O)/C1=C\c1ccc(-c2ccc(F)cc2)o1`: the activation was 48.8% [setting not given] (active).
In the case of `Cc1ccccc1CCC[C@@H](CC1CCCCC1)CN(C)C(=O)Oc1ccccc1` it was 2.21%; in that of `Nc1ccc([N+](=O)[O-])cc1`, 1.78%.
In the case of `Cc1cccc(N2C(=O)NC(=O)/C(=C\c3cnn(-c4ccccc4)c3)C2=O)c1` it was 54.5% [setting not given] (active).
In the case of `COP(=O)(Sc1ccccc1)C(Cc1ccccc1)NC(=O)OCc1ccccc1` (stereo not given) it was -3.05%; in that of `COC(=O)C1=C(c2cc3ccccc3o2)C[C@@H]2CC[C@H]1N2C(=O)NC1CCCCC1`, -7.28%.
As to `Cc1cc(N2CCNC[C@@H]2C)ccc1N1CC[C@H](O)C1`, the activation was -0.67%.
In the case of `CO[C@H]([C@H](C)/C=C/N(C)C=O)[C@@H](C)C(=O)CC[C@H](C)[C@H](O)[C@H](C)[C@H]1OC(=O)/C=C/C(C)=C/[C@H](O)[C@H](OC)C[C@@H]2C=CC[C@@H](C[C@H](OC)[C@@]3(CO3)[C@@H](OC)C[C@@H](OC)[C@@H]1C)O2` it was -33.1%.
With `CCOC(=O)CC1=C(C(=O)OCC)C2(C(=O)N1)C(C(=O)OC)=C(N)Oc1ccccc12` (stereo not given), the activation was -13.7% [setting not given].
In the case of `COc1ccc2c(c1)[C@@]13CCCCC1[C@@H](C2)NCC3` (stereo not given in full) it was 2.3% [setting not given].
